# Measured values from ChEMBL document CHEMBL3988442, “University of Dundee, Small-Polar-MMV Screening Library” (2021).
# For some of these results: Potency and affinity values are given separately.
# How the values were obtained:
# Parameters in all cases: scale not given: direction of the effect not stated beside the values
# [1] = molecular target: Protein translocase subunit SecA (Escherichia coli (strain K12)) (UniProt P10408); test: Assay to Identify E. coli SecA ATPase Inhibitors; format: functional; settings: 30 µM
# [2] = molecular target: T1, Ubiquitin-activating enzyme e1, putative (Leishmania donovani (strain BPK282A1)) (UniProt E9BSI1); test: Leishmania donovani Ubiquitin Activating Enzyme (LdE1); format: functional; settings: 30 µM
# T1 sequence (whole entry): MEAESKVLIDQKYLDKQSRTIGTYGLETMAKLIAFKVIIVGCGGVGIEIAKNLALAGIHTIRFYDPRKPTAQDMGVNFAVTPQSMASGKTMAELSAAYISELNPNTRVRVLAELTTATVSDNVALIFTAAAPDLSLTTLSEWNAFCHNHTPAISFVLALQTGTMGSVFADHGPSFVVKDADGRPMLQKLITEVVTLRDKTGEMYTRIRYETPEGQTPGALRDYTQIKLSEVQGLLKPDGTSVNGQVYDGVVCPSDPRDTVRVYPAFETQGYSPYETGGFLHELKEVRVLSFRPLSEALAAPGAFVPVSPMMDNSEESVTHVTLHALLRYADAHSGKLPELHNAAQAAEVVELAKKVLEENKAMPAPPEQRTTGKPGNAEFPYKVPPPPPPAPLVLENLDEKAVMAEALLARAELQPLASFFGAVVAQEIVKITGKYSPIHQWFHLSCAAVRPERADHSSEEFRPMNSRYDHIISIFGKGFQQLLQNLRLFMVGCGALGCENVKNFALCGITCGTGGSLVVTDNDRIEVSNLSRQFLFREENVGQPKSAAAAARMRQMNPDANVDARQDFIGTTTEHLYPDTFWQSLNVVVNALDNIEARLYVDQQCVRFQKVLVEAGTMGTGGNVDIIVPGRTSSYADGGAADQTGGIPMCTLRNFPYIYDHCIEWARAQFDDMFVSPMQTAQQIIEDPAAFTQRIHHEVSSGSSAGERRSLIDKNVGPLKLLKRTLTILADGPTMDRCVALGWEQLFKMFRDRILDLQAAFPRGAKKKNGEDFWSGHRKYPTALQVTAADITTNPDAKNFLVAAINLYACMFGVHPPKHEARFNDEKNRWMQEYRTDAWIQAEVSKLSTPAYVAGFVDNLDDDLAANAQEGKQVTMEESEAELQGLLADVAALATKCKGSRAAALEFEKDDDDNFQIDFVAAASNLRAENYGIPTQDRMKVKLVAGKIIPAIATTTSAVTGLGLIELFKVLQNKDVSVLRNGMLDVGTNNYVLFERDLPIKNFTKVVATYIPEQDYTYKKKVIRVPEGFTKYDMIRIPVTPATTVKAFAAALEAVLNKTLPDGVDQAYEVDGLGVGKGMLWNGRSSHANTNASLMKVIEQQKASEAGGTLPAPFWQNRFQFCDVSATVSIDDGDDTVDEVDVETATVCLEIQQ
# [3] = molecular target: AMP-activated protein kinase, AMPK (Homo sapiens) (UniProt P54646+O43741+P54619+Q9UGJ0+Q9Y478+Q13131+Q9UGI9); test: AMP-dependent Kinase enzyme assay. An in vitro enzyme assay that detects ADP turnover that is directly proportional to AMPK activity. This uses naive AMPK that is activated during the assay with MK-8722; format: functional; settings: 30 µM
# [4] = molecular target: Sialic acid-binding Ig-like lectin 9 (Homo sapiens) (UniProt Q9Y336); test: Hs-Siglec9 ALPHAscreen SOP 20170721; settings: 10 µM
# Trypanosoma cruzi = test: Trypanosoma cruzi phosphomannomutase and mannose-1-phosphate guanylyltransferase assay; format: functional; settings: 10 µM
# [5] = molecular target: T2, Arginase-2, mitochondrial (Homo sapiens) (UniProt P78540); test: in vitro enzyme assay to detect the production of urea directly proportional to the activity of Arginase II; format: functional; settings: 33.3 µM; further: in the data most compounds retested in dose-response had high values
# T2 sequence (whole entry): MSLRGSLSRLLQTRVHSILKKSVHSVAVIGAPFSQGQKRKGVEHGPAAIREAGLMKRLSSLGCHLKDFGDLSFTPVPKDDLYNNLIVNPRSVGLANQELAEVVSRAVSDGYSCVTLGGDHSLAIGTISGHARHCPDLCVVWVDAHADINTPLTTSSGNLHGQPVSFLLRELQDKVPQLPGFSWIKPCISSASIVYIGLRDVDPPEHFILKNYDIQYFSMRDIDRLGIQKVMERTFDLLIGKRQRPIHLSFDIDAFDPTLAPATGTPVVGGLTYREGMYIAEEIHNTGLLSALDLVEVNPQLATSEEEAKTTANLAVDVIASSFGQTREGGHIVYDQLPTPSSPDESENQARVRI
# [6] = molecular target: T3, Proteasome subunit beta (Trypanosoma cruzi) (UniProt O96673); test: Trypanosoma cruzi proteasome chymotrypsin-like activity (TcProtChymo) assay.; further: in the data most compounds retested in dose-response had high values; format: functional; settings: 9.37 µM
# T3 sequence (whole entry): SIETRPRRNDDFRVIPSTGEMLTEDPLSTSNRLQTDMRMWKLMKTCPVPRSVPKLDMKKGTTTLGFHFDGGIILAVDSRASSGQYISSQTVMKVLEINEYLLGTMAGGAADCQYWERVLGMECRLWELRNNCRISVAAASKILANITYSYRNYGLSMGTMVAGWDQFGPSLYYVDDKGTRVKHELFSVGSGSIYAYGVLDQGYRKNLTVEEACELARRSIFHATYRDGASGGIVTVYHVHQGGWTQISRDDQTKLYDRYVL
# Homo sapiens = organism: Homo sapiens; test: To identify inhibition of the IFN signalling (Jak-Stat) pathway via expression of an eGFP reporter gene under the control of an IFN-stimulated response element (ISRE) containing MxA promoter.; format: functional; settings: 30 µM
# [7] = molecular target: T4, Tyrosyl-tRNA synthetase, putative (Trypanosoma cruzi (strain CL Brener)) (UniProt Q4DSP6); test: Trypanosoma cruzi tyrosyl tRNA synthetase (TcYRS) _High Tyrosine SOP; format: functional; settings: 30 µM; further: in the data most compounds retested in dose-response had high values
# T4 sequence (whole entry): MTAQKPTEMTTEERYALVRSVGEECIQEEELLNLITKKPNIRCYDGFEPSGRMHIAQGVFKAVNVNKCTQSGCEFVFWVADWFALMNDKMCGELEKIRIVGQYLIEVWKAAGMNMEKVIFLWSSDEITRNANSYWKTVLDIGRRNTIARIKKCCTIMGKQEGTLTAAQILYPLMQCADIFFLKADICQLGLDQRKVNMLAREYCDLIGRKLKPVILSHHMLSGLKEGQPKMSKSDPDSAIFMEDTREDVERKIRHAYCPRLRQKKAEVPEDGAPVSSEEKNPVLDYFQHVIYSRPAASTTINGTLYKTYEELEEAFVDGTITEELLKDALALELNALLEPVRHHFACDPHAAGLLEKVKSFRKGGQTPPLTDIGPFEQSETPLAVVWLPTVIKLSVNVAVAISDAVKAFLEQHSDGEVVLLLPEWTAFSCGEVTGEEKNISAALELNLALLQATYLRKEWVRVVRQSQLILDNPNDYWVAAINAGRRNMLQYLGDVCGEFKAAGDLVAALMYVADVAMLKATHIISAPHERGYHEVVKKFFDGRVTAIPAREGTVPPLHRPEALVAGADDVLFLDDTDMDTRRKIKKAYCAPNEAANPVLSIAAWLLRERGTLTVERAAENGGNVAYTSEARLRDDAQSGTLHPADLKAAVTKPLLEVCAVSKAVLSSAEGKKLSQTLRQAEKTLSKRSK
# [8] = molecular target: T4, Tyrosyl-tRNA synthetase, putative (Trypanosoma cruzi (strain CL Brener)); test: Trypanosoma cruzi tyrosyl tRNA synthetase (TcYRS) SOP; format: functional; settings: 30 µM
# [9] = molecular target: Chromo domain-containing protein 1 (Saccharomyces cerevisiae (strain ATCC 204508 / S288c) (Baker's yeast)) (UniProt P32657); test: ScCHD-1 Enzyme Inhibition Assay; format: functional; settings: 30 µM; further: in the data most compounds retested in dose-response had high values
# Chromo domain-containing protein 1 (Saccharomyces cerevisiae (strain ATCC 204508 / S288c) (Baker's yeast)), sequence (P32657 whole entry, the tested form may be a part): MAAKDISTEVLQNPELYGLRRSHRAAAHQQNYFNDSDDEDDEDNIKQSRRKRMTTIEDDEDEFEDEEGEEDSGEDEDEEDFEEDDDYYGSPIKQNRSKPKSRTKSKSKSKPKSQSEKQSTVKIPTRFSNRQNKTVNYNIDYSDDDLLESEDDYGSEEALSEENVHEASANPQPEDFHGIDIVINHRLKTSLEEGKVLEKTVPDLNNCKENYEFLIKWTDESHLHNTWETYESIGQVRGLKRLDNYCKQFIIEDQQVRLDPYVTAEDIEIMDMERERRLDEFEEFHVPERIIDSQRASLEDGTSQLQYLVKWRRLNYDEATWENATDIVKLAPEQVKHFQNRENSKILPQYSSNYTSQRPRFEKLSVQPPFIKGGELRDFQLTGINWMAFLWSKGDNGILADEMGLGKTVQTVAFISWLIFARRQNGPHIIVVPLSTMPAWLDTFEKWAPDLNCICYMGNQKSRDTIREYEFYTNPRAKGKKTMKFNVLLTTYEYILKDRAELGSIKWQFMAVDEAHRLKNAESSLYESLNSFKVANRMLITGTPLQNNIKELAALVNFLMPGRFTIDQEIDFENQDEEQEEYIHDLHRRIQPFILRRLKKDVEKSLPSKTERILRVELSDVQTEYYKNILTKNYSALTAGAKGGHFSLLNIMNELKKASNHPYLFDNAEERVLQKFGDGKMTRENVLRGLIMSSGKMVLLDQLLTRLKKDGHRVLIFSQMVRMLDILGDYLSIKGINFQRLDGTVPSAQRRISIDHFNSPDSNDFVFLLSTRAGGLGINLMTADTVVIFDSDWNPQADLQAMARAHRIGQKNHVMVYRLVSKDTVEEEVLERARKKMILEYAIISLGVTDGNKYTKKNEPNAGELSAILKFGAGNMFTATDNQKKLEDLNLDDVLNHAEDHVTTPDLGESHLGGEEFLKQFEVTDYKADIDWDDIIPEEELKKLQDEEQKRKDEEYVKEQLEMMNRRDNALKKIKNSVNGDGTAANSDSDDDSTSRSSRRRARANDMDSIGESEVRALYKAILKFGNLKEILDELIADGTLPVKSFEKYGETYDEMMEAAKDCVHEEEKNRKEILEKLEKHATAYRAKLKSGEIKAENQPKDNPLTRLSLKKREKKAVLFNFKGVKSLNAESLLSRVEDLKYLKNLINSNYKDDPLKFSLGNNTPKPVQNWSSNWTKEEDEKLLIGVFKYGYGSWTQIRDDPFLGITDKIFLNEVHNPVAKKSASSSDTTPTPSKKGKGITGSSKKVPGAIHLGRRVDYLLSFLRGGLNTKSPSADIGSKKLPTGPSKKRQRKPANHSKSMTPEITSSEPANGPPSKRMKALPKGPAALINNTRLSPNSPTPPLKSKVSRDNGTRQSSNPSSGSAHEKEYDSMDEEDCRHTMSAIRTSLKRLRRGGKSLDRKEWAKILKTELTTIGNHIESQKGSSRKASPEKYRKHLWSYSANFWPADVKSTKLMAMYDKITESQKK
# Sialic acid-binding Ig-like lectin 9 (Homo sapiens), sequence (Q9Y336 whole entry): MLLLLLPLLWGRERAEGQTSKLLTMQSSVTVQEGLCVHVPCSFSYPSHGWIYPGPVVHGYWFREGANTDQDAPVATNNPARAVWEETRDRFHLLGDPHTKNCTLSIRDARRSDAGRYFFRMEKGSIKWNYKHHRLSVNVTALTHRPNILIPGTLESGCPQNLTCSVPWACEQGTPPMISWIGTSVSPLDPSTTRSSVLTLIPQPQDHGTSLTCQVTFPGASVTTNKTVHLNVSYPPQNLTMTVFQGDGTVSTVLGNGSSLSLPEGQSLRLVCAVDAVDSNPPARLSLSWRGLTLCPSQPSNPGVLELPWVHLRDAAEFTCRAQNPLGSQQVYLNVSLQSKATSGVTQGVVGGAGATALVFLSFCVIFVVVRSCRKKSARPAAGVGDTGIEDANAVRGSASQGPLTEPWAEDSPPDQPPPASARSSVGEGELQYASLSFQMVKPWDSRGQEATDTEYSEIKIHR
# Protein translocase subunit SecA (Escherichia coli (strain K12)), sequence (P10408 whole entry): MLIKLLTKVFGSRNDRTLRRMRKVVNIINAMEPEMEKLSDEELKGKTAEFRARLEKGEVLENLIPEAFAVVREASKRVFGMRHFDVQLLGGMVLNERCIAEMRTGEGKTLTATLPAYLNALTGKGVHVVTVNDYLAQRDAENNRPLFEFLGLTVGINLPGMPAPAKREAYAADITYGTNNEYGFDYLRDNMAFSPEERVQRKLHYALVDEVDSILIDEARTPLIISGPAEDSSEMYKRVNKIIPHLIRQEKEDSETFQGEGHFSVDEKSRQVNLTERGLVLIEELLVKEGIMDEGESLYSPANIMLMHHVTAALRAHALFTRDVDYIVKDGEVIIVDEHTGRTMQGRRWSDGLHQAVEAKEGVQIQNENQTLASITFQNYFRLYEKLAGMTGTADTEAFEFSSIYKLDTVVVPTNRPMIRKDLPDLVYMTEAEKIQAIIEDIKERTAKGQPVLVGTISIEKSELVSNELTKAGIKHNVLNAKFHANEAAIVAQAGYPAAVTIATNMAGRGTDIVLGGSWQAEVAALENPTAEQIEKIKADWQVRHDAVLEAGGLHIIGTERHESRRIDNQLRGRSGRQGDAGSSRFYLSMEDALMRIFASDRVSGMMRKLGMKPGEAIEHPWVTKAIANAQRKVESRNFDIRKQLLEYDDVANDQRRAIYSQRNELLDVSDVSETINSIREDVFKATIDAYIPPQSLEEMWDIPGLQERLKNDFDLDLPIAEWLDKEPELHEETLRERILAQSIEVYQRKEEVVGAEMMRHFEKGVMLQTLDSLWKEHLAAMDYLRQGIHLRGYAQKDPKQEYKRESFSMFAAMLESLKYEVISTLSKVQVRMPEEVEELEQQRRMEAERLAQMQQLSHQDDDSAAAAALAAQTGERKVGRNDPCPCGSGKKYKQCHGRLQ
SMILES,Percent Effect [1],Percent Effect [2],Percent Effect [3],Percent Effect [4],Percent Effect (Trypanosoma cruzi),Percent Effect [5],Percent Effect [6],Percent Effect (Homo sapiens),Percent Effect [7],Percent Effect [8],Percent Effect [9]
Cc1nc(C)n(CC2CCCN2Cc2cscn2)n1 (stereo not given),-4.14%,2.6%,3.5%,10.9%,2.64%,-0.21%,-0.404%,-14.6%,5.71%,11.8%,-13.6%
Cc1sc(NC(=O)CN(C)S(C)(=O)=O)c(C#N)c1C,-2.06%,7.79%,7.85%,-2.17%,-6.8%,-29%,13.4%,2.12%,5.29%,8.97%,-6.9%
COc1cc(CNCc2ccnc(N3CCOCC3)c2)cc(Cl)c1OC,-5.46%,16.2%,-4.43%,13.4%,0.0943%,-5.21%,3.78%,27.8%,5.42%,18.5%,-8.15%
CC(=O)N1CCCC1c1ccc(C(=O)N2CCOCC2)s1 (stereo not given),-6.72%,-2.7%,2.48%,-7.62%,-4.2%,-2.23%,-0.601%,26.2%,-2.15%,-3.7%,4.51%
Cn1ccnc1CN1C[C@@H](CN2CCC(CO)CC2)[C@@H](CO)C1,-7.42%,5.41%,-7.54%,7.63%,6.37%,-1.43%,17.4%,7.57%,1.59%,14.6%,-5.25%
